From the supplement of paper PMC11732987, “Enantioselective OTUD7B fragment discovery through chemoproteomics screening and high-throughput optimisation” (Communications Chemistry, 2025)

What follows are compounds tested against T1, USP38 (UniProt Q8NB14) (assay: log2 ratio of Biotin-Ahx-Ub-VS probe labelling (compound/DMSO); higher = less target engagement, active = hit call of the paper (q ≤ 0.05, log2 ratio ≤ -1)). Details: compound concentration: 50uM; treatment time: 3 h.
T1 sequence (whole entry): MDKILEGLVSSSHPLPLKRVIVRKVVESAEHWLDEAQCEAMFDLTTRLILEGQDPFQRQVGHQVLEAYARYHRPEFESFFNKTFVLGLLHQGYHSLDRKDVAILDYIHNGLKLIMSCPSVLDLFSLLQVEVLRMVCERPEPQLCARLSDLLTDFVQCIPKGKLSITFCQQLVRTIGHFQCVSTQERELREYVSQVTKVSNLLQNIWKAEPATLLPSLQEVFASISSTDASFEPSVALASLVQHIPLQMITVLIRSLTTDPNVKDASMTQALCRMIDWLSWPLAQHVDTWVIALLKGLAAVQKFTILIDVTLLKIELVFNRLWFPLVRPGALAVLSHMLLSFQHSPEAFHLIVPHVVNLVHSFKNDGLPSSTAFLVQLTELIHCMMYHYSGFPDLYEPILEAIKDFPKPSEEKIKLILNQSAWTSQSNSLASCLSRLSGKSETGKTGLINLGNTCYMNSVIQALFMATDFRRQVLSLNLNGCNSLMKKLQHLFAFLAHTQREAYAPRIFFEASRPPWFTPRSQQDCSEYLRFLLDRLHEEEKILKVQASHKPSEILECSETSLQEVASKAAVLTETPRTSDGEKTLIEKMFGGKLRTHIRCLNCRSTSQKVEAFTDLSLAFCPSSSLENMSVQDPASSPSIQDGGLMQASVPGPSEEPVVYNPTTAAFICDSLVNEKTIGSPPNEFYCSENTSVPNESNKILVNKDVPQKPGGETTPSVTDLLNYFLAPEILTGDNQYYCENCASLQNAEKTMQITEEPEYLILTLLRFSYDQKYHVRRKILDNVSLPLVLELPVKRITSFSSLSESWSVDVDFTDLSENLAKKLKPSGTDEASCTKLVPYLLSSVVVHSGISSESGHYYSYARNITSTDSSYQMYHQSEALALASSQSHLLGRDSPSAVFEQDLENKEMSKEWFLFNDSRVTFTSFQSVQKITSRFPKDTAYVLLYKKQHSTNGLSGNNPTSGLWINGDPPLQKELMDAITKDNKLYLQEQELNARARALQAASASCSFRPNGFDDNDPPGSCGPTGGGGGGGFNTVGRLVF
Experimental: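 Round 2 competitive ABPP in HEK293T lysate. Purified HTC-D2B compounds were tested at 50 and 200 µM for 3 h, followed by Biotin-Ahx-Ub-VS enrichment and diaPASEF LC-MS/MS. Values are the average log2 ratio (compound/DMSO) from an unpaired t-test (n=3 treated, n=26 DMSO).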

log2 ratio of Biotin-Ahx-Ub-VS probe labelling, inactive:
COc1ccc(CN(C)C(=O)CCl)cc1 0.023
O=C(CCl)NC(c1cccs1)C1CCCC1 (stereo unspecified) 0.192
O=C(CCl)N1CCc2cc(Cl)c(Cl)cc2C1 0.253
O=C(CCl)NC1CCCc2ccccc21 (stereo unspecified) 0.0146
O=C(CCl)N1CCc2scc(Br)c2C1 0.0294
Cc1ccccc1COc1cccc(CN(C)C(=O)CCl)c1 -0.192
CN(Cc1cccc(Br)c1)C(=O)CCl 0.171
Cl.Cl.O=C(CCl)N1CCc2nc(N3CCN(c4ccc(F)cc4)CC3)ncc2C1 0.202
O=C(CCl)N[C@H]1CCCc2ccccc21 0.0645
O=C(CCl)NC1CCOc2ccc(Cl)cc21 (stereo unspecified) 0.126
O=C(CCl)N1CCc2nocc2C1 -0.0321
CN(Cc1ccccc1)C(=O)CCl -0.0215
CCC1c2cc(Cl)c(OC)cc2CCN1C(=O)CCl (stereo unspecified) 0.207
O=C(CCl)NC1CCSc2ccccc21 (stereo unspecified) 0.05
O=C(CCl)N1Cc2sccc2C(O)C1 (stereo unspecified) 0.173
O=C(CCl)N1CCc2nc(-c3ccccc3)ncc2C1 0.272
COc1cccc(CN(CCCc2ccccc2)C(=O)CCl)c1 -0.105
CCCC1c2cc(OC)c(OC)cc2CCN1C(=O)CCl (stereo unspecified) -0.184

Same assay, conditions: compound concentration: 200uM; treatment time: 3 h

log2 ratio of Biotin-Ahx-Ub-VS probe labelling, inactive:
COc1ccc(CN(C)C(=O)CCl)cc1 -0.826
O=C(CCl)NC(c1cccs1)C1CCCC1 (stereo unspecified) -0.22
O=C(CCl)N1CCc2cc(Cl)c(Cl)cc2C1 -0.962
O=C(CCl)NC1CCCc2ccccc21 (stereo unspecified) -0.162
O=C(CCl)N1CCc2scc(Br)c2C1 -0.844
Cc1ccccc1COc1cccc(CN(C)C(=O)CCl)c1 -0.383
CN(Cc1cccc(Br)c1)C(=O)CCl -0.322
Cl.Cl.O=C(CCl)N1CCc2nc(N3CCN(c4ccc(F)cc4)CC3)ncc2C1 -0.918
O=C(CCl)N[C@H]1CCCc2ccccc21 -0.252
O=C(CCl)NC1CCOc2ccc(Cl)cc21 (stereo unspecified) -0.261
O=C(CCl)N1CCc2nocc2C1 -0.473
CN(Cc1ccccc1)C(=O)CCl -0.641
CCC1c2cc(Cl)c(OC)cc2CCN1C(=O)CCl (stereo unspecified) -0.934
O=C(CCl)NC1CCSc2ccccc21 (stereo unspecified) -0.3
O=C(CCl)N1Cc2sccc2C(O)C1 (stereo unspecified) -0.212
O=C(CCl)N1CCc2nc(-c3ccccc3)ncc2C1 -0.407
COc1cccc(CN(CCCc2ccccc2)C(=O)CCl)c1 -0.679
CCCC1c2cc(OC)c(OC)cc2CCN1C(=O)CCl (stereo unspecified) -0.48
